HEK cytotox: kills HEK 293 cells. HEK 293 viability, ATP luminescence (CellTiter-Glo), 48-72 h. Potency, µM (top dose mostly 115 µM), for inactives: at the highest dose activity change, negative = cytotoxicity, hits mostly inhibitors. 94,000 tested, 6.6% active. AID 1345083; note: nearly all actives have a fitted effect of over 60% in size
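Pintool-delivered compounds were incubated with HEK 293 cells (250 cells/well) at 37 degree Celsius for 48 or 72 hr. ATP-dependent luminescence (CellTiter-Glo) then reported remaining viable cells.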
hNpr1 antagonist: antagonists of human natriuretic peptide receptor Npr1; HEK293 hNpr1 GloSensor cGMP, ANP-stimulated luminescence; 76,000 tested, 1.6% active; Potency, µM (titrated, usually from 46.3 µM), inactives show at the highest dose activity change, negative = inhibition, most hits filed as inhibitors; P16066; calls by dose curve; note: nearly all actives have a fitted effect of over 60% in size
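HEK293 cells stably expressing human Npr1 and cGMP GloSensor pGS-40F, loaded 2 h with 2% GloSensor reagent, given compound 30 min at room temperature. Luminescence read before and 20 min after 0.1 nM hNppA.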
3T3 cytotox: cytotoxic compounds in NIH 3T3 cells | Potency, µM (highest dose often 96.7 µM), without a hit: at the highest dose activity change, negative = cytotoxicity, actives largely listed as inhibitors | AID 1345082 | NIH 3T3 viability, CellTiter-Glo ATP luminescence, 48-72 h | 94,000 tested, 4.3% active; note: nearly all actives have a fitted effect of over 55% in size
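ATP-dependent luminescence (CellTiter-Glo) served as the viability signal for NIH 3T3 cells treated with compound for 48 or 72 hr at 37 °C.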
GPT2 inhibitor: GPT2 alanine aminotransferase inhibition. Recombinant GPT2, coupled pyruvate oxidase/HRP Amplex Red fluorescence. 100,000 tested, 0.25% active. Q8TD30. Potency, µM (doses to about 57.7 µM), for inactives: at the top dose activity change, negative = inhibition, most hits filed as inhibitors. AID 1671188; note: nearly all actives have a fitted effect of over 60% in size
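Fluorescence of coupled pyruvate oxidase/HRP/Amplex Red system (50uM Amplex, 30 min, dark) reports pyruvate formed by GPT2. Enzyme reaction: 10ng/uL GPT2, 2mM L-alanine, 250uM a-KG, 30 min room temperature, pH 7.5; 50uM AOA control.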
FLuc inh: inhibitors of firefly (Photinus pyralis) luciferase; P08659; purified P. pyralis luciferase, luminescence, biochemical; Potency, µM (doses to about 115 µM), most hits filed as inhibitors; 76,000 tested, 2.5% active; note: nearly all actives have a fitted effect of over 65% in size
Target sequence (P08659 whole entry, looked up): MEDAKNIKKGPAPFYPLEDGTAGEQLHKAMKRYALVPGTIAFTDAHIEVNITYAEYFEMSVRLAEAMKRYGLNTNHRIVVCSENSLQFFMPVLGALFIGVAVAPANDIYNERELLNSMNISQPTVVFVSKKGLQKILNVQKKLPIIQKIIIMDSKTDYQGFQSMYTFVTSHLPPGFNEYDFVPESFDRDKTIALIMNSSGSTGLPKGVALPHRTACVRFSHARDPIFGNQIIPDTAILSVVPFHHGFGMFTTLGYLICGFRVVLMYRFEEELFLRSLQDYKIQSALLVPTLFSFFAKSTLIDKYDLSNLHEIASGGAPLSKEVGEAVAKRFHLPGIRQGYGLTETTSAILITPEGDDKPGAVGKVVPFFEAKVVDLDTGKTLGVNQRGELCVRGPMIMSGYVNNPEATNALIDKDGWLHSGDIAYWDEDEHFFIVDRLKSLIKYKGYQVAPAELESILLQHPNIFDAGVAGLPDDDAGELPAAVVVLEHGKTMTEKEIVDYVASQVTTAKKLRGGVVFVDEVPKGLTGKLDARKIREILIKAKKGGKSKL
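Purified 10nM P. pyralis luciferase with 10uM D-luciferin and 10uM ATP in 50mM Tris acetate pH 7.5, 10mM Mg acetate, 0.01% Tween-20, 0.05% BSA. qHTS titration; luminescence read by CCD imager.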
The depositor's hits bear a star; i = inactive; ? = inconclusive; · = no result shown; [ ] = dose if it differs, or a comment. The list is not random: actives were taken first. Their share in the collection is about 10%. Unless noted, calls come from the whole dose curve; as a rule, active = well fitted curve in the direction sought with a large enough effect; inconclusive = small, poorly fitted or top-dose-only effect, or another doubt; inactive = no such curve, though single readings can be large; an effect the other way counts as inactive or inconclusive. % is set by controls: 0 for no effect and ±100 for the full control effect; potency is the fitted concentration of half-maximal effect.

SMILES	HEK cytotox	hNpr1 antagonist	3T3 cytotox	GPT2 inhibitor	FLuc inh
Cn1ccc(NC(=O)C2(C)CCc3cnc(Nc4ccccc4)nc32)n1 (centres undefined)	100µM*	-5%[70.6 µM]	?	i	i
O=C(c1ccc(C(F)(F)F)cc1)N1CCCC(C(=O)N2CCC(N3CCOCC3=O)CC2)C1 (centres undefined)	-5%	·	-5%	-6%	·
CC(=O)NCC(=O)N1Cc2ccccc2CC2(CCCN2CC2CCCC2)C1 (centres undefined)	-16%	·	-6%	i	·
Cc1ncc2n1C(=O)N(C1CCN(Cc3cccc4ccccc34)CC1)C2	?	0%	?	i	i
O=C(NCc1cccc(Cl)c1)c1ccc2nnc(C3CCCC3)n2c1	?	·	40µM*	i	·
Cc1ccc(-c2noc([C@@H]3C[C@@H](O)CN3C3CCCCC3)n2)cc1F	-20%[172 µM]	3%[70.6 µM]	-29%[174 µM]	-12%[88.5 µM]	50µM*
COc1ccccc1Cn1c(=O)c(C(=O)NCCSC)nc2cccnc21	1%	·	?	-6%	·
O=C(C1CC=CCC1)N1CCc2[nH]nc(-c3ccc(C(F)(F)F)cc3)c2C1 (centres undefined)	25µM*	-6%	?	-23%	i
COc1ccc(Nc2cnc3ccc(-c4ccccc4OC)nn23)cc1	79µM*	-14%[70.6 µM]	?	-22%[88.5 µM]	?
Clc1ccc(-c2cnc([C@@H]3COCCN3Cc3ccccc3)[nH]2)cc1	89µM*	?	?	i	i
COc1ccccc1-c1nc2cnccn2c1NCCC(=O)Nc1ccc2c(c1)OCO2	-8%	-2%	i	?	i
COc1ccc2[nH]c(C[C@@H]3C[C@@H](C(C)C)[C@H](CNC(=O)C4CCC4)C=C3C)nc2n1	45µM*	?	63µM*	-38%[88.5 µM]	i
Cc1ccc(C(=O)N2CCCC2C(=O)N2CCC(N3Cc4ccccc4C3=O)CC2)cc1 (centres undefined)	?	·	-29%	i	·
O=C(Nc1cccc(-c2nnc3n2CCCC3)c1)c1ccc2c(c1)OCO2	?	-2%	-18%	-2%	?
O=C(CCCc1ccccc1)N1CCC(Cc2nncn2-c2ccccc2)C1 (centres undefined)	-22%	·	-33%	i	·
COc1cccc(CN2CCCCC23Cc2ccccc2CNC3=O)c1 (centres undefined)	?	·	-16%	-5%	·
Cc1cc(C2CCCN2C(=O)c2ccc(-c3ccccc3Cl)o2)no1 (centres undefined)	45µM*	4%	?	-5%	?
Cc1ccc(-c2noc([C@@H]3Cc4nc[nH]c4CN3Cc3ccc(F)cc3)n2)cc1	89µM*	?	35µM*	-3%[88.5 µM]	50µM*
COc1cccc(-c2cc(C3CCN(C(=O)Nc4ccccc4C(F)(F)F)CC3)[nH]n2)c1	22µM*	-7%	32µM*	i	i
CC(C)NC(=O)c1nc2sccn2c1-c1ccc(F)cc1	-16%[172 µM]	·	-33%[138 µM]	i	·
COC(=O)CNC(=O)c1cc(-c2ccc([S+](C)(=O)[O-])cc2)c2cccn2n1	i	·	-21%	-4%	·
Cc1cccc(NC(=O)N2CCC3(CC2)C(=O)N(c2cccc(F)c2)C3c2ccccc2)c1 (centres undefined)	-18%	·	-29%	-11%	·
COC(=O)[C@H](Cc1ccc(OC)cc1)NC(=O)[C@@H]1CN(C(=O)NC(C)C)CCN1S(C)(=O)=O	3%	-2%	-7%	-13%	i
CCn1nccc1C(=O)N1CCC2(CC1)CC(N(Cc1ccccc1)C1CC1)CCO2 (centres undefined)	45µM*	-29%	-21%	i	i
COc1ccc(Nc2cc3c(cn2)CN(CCc2ccccc2)CCN3)cn1	63µM*	-7%[70.6 µM]	50µM*	-15%[88.5 µM]	i
SMILES	HEK cytotox	hNpr1 antagonist	3T3 cytotox	GPT2 inhibitor	FLuc inh
COc1ccc(C(=O)NC2CCCN(Cc3ccc(-c4cccc(OC)c4)cc3)C2)cc1 (centres undefined)	35µM*	·	-37%	i	·
O=C(c1nc2sccn2c1-c1ccccc1)N1CCCCC1	-8%[172 µM]	·	-14%[138 µM]	i	·
OCC1CN(C2CCC2)CC12CCN(Cc1ccsc1)CC2 (centres undefined)	89µM*	2%	?	?	i
O=C1c2cc(N3CCOCC3)nc(-c3ccc(CO)cc3)c2CN1Cc1ccccc1	-10%[172 µM]	1%[70.6 µM]	?	-10%[88.5 µM]	i
O=C(NCc1cccc(Cl)c1)[C@@H]1CCCN1c1nccc(Nc2ccccc2Cl)n1	35µM*	·	?	i	·
CN(Cc1cccnc1)c1ccc2ncc(Nc3ccc(F)cc3)n2n1	79µM*	?	?	?	i
COc1ccc(-c2cn3c(n2)CO[C@@H](CNC(C)=O)C3)cc1	i	1%[70.6 µM]	i	0%[88.5 µM]	45µM*
O=[S+]1([O-])NC2(CCCN(Cc3ccccc3C(F)(F)F)C2)CNc2ccccc21 (centres undefined)	45µM*	-29%	?	-1%	i
Cc1cc2cc(-c3c(C)noc3C)nc(NCC3CC3)c2o1	?	-4%[70.6 µM]	?	i	i
O=C(COc1ccccc1)N1CC(c2noc(COc3ccccc3)n2)C1	?	-15%	?	-18%	i
O=C(N[C@H]1CCN2C(=O)c3cc(-c4ccccc4F)ccc3NC(=O)[C@H]12)c1cnccn1	-24%[172 µM]	1%[70.6 µM]	-44%[174 µM]	-30%[88.5 µM]	i
COC(=O)[C@@H]1Cc2c([nH]c3ccccc23)[C@H]2C[C@@H](NCc3cccnc3)C[C@@H](c3ccccc3)N21	22µM*	-6%	?	i	i
Cc1nn(-c2ccc(F)cc2)c(Oc2ccc(F)cc2F)c1CCC(=O)NC(C)C	?	-6%	?	-14%	i
Clc1ccccc1C1(c2ccnc(NC3CC3)n2)CCNCC1	?	-10%	?	i	i
COc1ccc(C(=O)NCc2nnc3ccc(-c4ccc(Cl)cc4)nn23)c(C)c1	?	-2%	i	-7%	i
COc1ccccc1N1CCN(C(=O)c2ccc3c(c2)C(O)CCCCCN3C)CC1 (centres undefined)	45µM*	-18%	?	i	i
CCCc1noc(-c2cn(C3CCN(C(=O)c4cccc(F)c4)CC3)nn2)n1	-13%	0%	35µM*	i	i
Cc1ccccc1N(C)C1CN(Cc2cccs2)C1	?	0%[70.6 µM]	?	-6%[88.5 µM]	i
O=C1Nc2ccccc2OCC12CCN(Cc1ccc(OC(F)(F)F)cc1)CC2	?	16%	-20%	i	i
Cc1cccc(N2CCN(C(=O)c3noc(-c4ccc[nH]c4=O)n3)CC2)c1C	?	-6%	?	i	i
O=C1c2c(nc(COc3cccc(C(F)(F)F)c3)n2Cc2ccccc2)NCCN1CC1CC1	50µM*	-8%	35µM*	3%	i
